Measured values reported in PubChem BioAssay (NCI).
This is part of a sample that, as a whole, favours compounds with a hit. Of some 83,000 tested, about 20% had one in any assay.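 Cell lines were cultured in 96-well plates, exposed to a single compound concentration, and assessed for percent growth 48 hours later.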 Active and inactive are the calls of the source. Rule for the calls: active = growth percent below 10; inactive = the rest.

What was measured:
Assay in all cases: NCI-60 one-dose screen, 48 h (100 = growth as untreated, 0 = no growth, -100 = all killed)
Settings in all cases: 10 µM
NCI-H23 lung = tested on: NCI-H23 lung
NCI-H322M lung = tested on: NCI-H322M lung
HOP-62 NSCLC = tested on: HOP-62 NSCLC
NCI-H460 lung = tested on: NCI-H460 lung
HOP-92 NSCLC = tested on: HOP-92 NSCLC
786-0 renal = tested on: 786-0 renal
COLO 205 colon = tested on: COLO 205 colon
NCI-H522 lung = tested on: NCI-H522 lung
A549/ATCC NSCLC = tested on: A549/ATCC NSCLC
NCI-H226 lung = tested on: NCI-H226 lung

Measured: growth

N#CCCc1ccc(O)cc1
inactive: NCI-H23 lung 117% | NCI-H322M lung 102% | HOP-62 NSCLC 104% | NCI-H460 lung 103% | HOP-92 NSCLC 108% | 786-0 renal 104% | COLO 205 colon 114%

CC(=O)OCC(=O)[C@@]1(O)CC[C@H]2[C@@H]3CC[C@@H]4C[C@H](O)CC[C@]4(C)[C@H]3C(=O)C[C@@]21C
inactive: NCI-H23 lung 103% | NCI-H322M lung 131% | HOP-62 NSCLC 105% | NCI-H460 lung 108% | NCI-H522 lung 90.4% | A549/ATCC NSCLC 101% | 786-0 renal 105% | COLO 205 colon 105%

CC1CCCCN1C(=S)Nc1ccc(S(=O)(=O)N2CCCCC2)cc1 (centres undefined)
inactive: NCI-H23 lung 104% | NCI-H322M lung 118% | NCI-H460 lung 97.1% | HOP-92 NSCLC 63.1% | NCI-H522 lung 73% | A549/ATCC NSCLC 101% | 786-0 renal 92.6%

COC(=O)/C=C/C(=O)NC(N)=O
inactive: NCI-H23 lung 94.7% | NCI-H322M lung 107% | HOP-62 NSCLC 98.8% | NCI-H460 lung 105% | 786-0 renal 103% | COLO 205 colon 105%

CCCCCCCCCCC1CO1 (centres undefined)
inactive: NCI-H23 lung 106% | NCI-H322M lung 109% | HOP-62 NSCLC 95.1% | NCI-H460 lung 105% | NCI-H522 lung 102% | A549/ATCC NSCLC 99.5% | 786-0 renal 101% | COLO 205 colon 105%

O=C1OC[C@H]2[C@H](c3ccc(O)c(O)c3)c3cc(O)c(O)cc3C[C@H]12
inactive: NCI-H23 lung 13.4% | NCI-H322M lung 130% | HOP-62 NSCLC 130% | NCI-H460 lung 122% | NCI-H522 lung 19.4% | 786-0 renal 110% | COLO 205 colon 108%

O=C1C=C(Nc2ccc([N+](=O)[O-])cc2)c2ccccc2C1=O
inactive: NCI-H23 lung 30.1% | NCI-H322M lung 75.3% | HOP-62 NSCLC 51.9% | NCI-H460 lung 46.4% | NCI-H522 lung 21.5% | A549/ATCC NSCLC 33.3% | 786-0 renal 66.6% | COLO 205 colon 105%

CC(=O)NCc1cc(C)c(C)cc1C
inactive: NCI-H23 lung 102% | NCI-H322M lung 92% | HOP-62 NSCLC 106% | NCI-H460 lung 104% | 786-0 renal 97.8% | COLO 205 colon 94.2%

COc1ccc(OC)c(/C=C2\CCc3ccccc3C2=O)c1
inactive: NCI-H23 lung 62.7% | NCI-H322M lung 70% | NCI-H460 lung 13.9% | HOP-92 NSCLC 45.2% | NCI-H522 lung 22.5% | A549/ATCC NSCLC 42.6% | 786-0 renal 46.9%

CCCC[P+](c1ccccc1)(c1ccccc1)c1ccccc1
inactive: NCI-H23 lung 44.4% | NCI-H322M lung 95.1% | HOP-62 NSCLC 80.2% | NCI-H460 lung 53.4% | NCI-H522 lung 39.6% | A549/ATCC NSCLC 53.7% | 786-0 renal 98.9% | COLO 205 colon 32.2%

O=C(N/N=C\c1cc(Br)cc(Br)c1O)N/N=C/c1cc(Br)cc(Br)c1O
inactive: NCI-H23 lung 67.1% | NCI-H322M lung 42.2% | HOP-62 NSCLC 52.8% | NCI-H460 lung 69.8% | NCI-H522 lung 22.3% | 786-0 renal 46.5% | COLO 205 colon 62.1%

Cc1cc(N2CCC(N3CCCC3)CC2)nc(/N=C(\N)Nc2ccc(Cl)c(Cl)c2)n1
active: NCI-H322M lung -30.6% | HOP-62 NSCLC -8.02% | NCI-H460 lung -67.8% | NCI-H522 lung -66.4% | A549/ATCC NSCLC -22.1% | 786-0 renal -54.3% | COLO 205 colon -82.3%
inactive: NCI-H23 lung 56.8%

CC(=O)OCCO
inactive: NCI-H23 lung 108% | NCI-H322M lung 102% | HOP-62 NSCLC 109% | NCI-H460 lung 111% | NCI-H522 lung 111% | A549/ATCC NSCLC 99.2% | 786-0 renal 101% | COLO 205 colon 107%

COC(=O)c1cccc(Br)c1
inactive: NCI-H23 lung 102% | NCI-H322M lung 97.5% | HOP-62 NSCLC 92% | NCI-H460 lung 109% | NCI-H522 lung 102% | A549/ATCC NSCLC 116% | 786-0 renal 110% | COLO 205 colon 121%

Oc1ccccc1O
inactive: NCI-H23 lung 97.7% | NCI-H322M lung 91.2% | HOP-62 NSCLC 95.9% | NCI-H460 lung 100% | HOP-92 NSCLC 90.5% | COLO 205 colon 93.8%

c1csc(-c2cc(-c3cc(-c4cccs4)[nH]n3)n[nH]2)c1
inactive: NCI-H23 lung 91% | NCI-H322M lung 94.4% | HOP-62 NSCLC 88.3% | NCI-H460 lung 107% | NCI-H522 lung 88.9% | A549/ATCC NSCLC 107% | 786-0 renal 98.9% | COLO 205 colon 114%

CC(=O)c1ccc(N=C(C#N)C2=C(O)c3ccccc3C2=O)cc1
inactive: NCI-H23 lung 104% | NCI-H322M lung 100% | HOP-62 NSCLC 100% | NCI-H460 lung 101% | NCI-H522 lung 78.6% | 786-0 renal 103% | COLO 205 colon 111%

N#CC1(Nc2ccc3c4c(cccc24)CC3)CCCCC1
inactive: NCI-H23 lung 93.5% | NCI-H322M lung 85.1% | HOP-62 NSCLC 92.9% | NCI-H460 lung 105% | NCI-H522 lung 63.3% | A549/ATCC NSCLC 95% | 786-0 renal 106% | COLO 205 colon 94.7%

O=c1[nH][nH]c(=O)c2cc([N+](=O)[O-])ccc12
inactive: NCI-H23 lung 101% | NCI-H322M lung 123% | HOP-62 NSCLC 102% | NCI-H460 lung 111% | NCI-H522 lung 90.6% | A549/ATCC NSCLC 108% | 786-0 renal 106% | COLO 205 colon 99.6%

CCCNc1ccc(C2=NCCCN2)cc1
inactive: NCI-H23 lung 95.6% | NCI-H322M lung 88.7% | HOP-62 NSCLC 94.9% | NCI-H460 lung 103% | NCI-H522 lung 94.2% | A549/ATCC NSCLC 79.2% | 786-0 renal 88.9% | COLO 205 colon 99.5%

COS(=O)(=O)c1ccc(Br)cc1
inactive: NCI-H23 lung 97.6% | NCI-H322M lung 118% | HOP-62 NSCLC 95.6% | NCI-H460 lung 115% | NCI-H522 lung 104% | A549/ATCC NSCLC 103% | 786-0 renal 111% | COLO 205 colon 104%

CCCCOC(=O)c1ccc(C(C)C)cc1
inactive: NCI-H23 lung 98.2% | NCI-H322M lung 96.3% | HOP-62 NSCLC 85.4% | NCI-H460 lung 109% | NCI-H522 lung 83.1% | 786-0 renal 95.4% | COLO 205 colon 110%

C=CCNC(=O)c1ccc(OC)cc1
active: NCI-H522 lung -12.1%
inactive: NCI-H23 lung 99.5% | NCI-H322M lung 98.5% | HOP-62 NSCLC 109% | NCI-H460 lung 114% | A549/ATCC NSCLC 50.4% | 786-0 renal 107% | COLO 205 colon 109%

CC(=O)c1sc2c(c1OC(=O)c1ccc(Cl)cc1Cl)c(=O)n(-c1ccccc1)c(=S)n2-c1ccccc1
inactive: NCI-H23 lung 23.9% | NCI-H460 lung 25.2% | A549/ATCC NSCLC 32.1%
active: NCI-H322M lung -37.3% | HOP-62 NSCLC 9.38% | NCI-H522 lung -35% | 786-0 renal -7.98% | COLO 205 colon 5.77%

C/C(=N\O)C1(O)CCCCC1
inactive: NCI-H23 lung 99.5% | NCI-H322M lung 87.6% | HOP-62 NSCLC 106% | NCI-H460 lung 98.3% | NCI-H522 lung 92.8% | A549/ATCC NSCLC 102% | 786-0 renal 99% | COLO 205 colon 99.4%

CNc1nc(NC)c2cn[nH]c2n1
inactive: NCI-H23 lung 104% | NCI-H322M lung 116% | HOP-62 NSCLC 104% | NCI-H460 lung 109% | HOP-92 NSCLC 84.9% | 786-0 renal 101% | COLO 205 colon 95.6%

N#CC(=Nc1cccc(F)c1)C1=C(O)c2ccccc2C1=O
inactive: NCI-H23 lung 94.8% | NCI-H322M lung 96.3% | HOP-62 NSCLC 88.4% | NCI-H460 lung 102% | A549/ATCC NSCLC 95.6% | 786-0 renal 97.5% | COLO 205 colon 96%

O=C(/C=C/C(=O)c1ccccc1)c1ccccc1
inactive: NCI-H23 lung 99% | NCI-H322M lung 116% | HOP-62 NSCLC 109% | HOP-92 NSCLC 96.3% | NCI-H522 lung 74.8% | A549/ATCC NSCLC 105% | 786-0 renal 103% | COLO 205 colon 70.1%

O=C(O)[C@@H]1[C@H]2C[C@H]3c4[nH]c5ccccc5c4CCN3C[C@@H]2CC[C@@H]1O
inactive: NCI-H23 lung 102% | NCI-H322M lung 110% | NCI-H460 lung 121% | HOP-92 NSCLC 109% | NCI-H522 lung 18.2% | A549/ATCC NSCLC 101% | 786-0 renal 76% | COLO 205 colon 123%

O=[N+]([O-])c1cccc(N=Nc2ccc(O)cc2O)c1
active: NCI-H522 lung -11.1%
inactive: NCI-H23 lung 74.3% | NCI-H322M lung 95.9% | HOP-62 NSCLC 103% | NCI-H460 lung 91.6% | A549/ATCC NSCLC 93.6% | 786-0 renal 74% | COLO 205 colon 92.2%

CC(CC(=O)c1ccccc1)c1ccccc1 (centres undefined)
inactive: NCI-H23 lung 106% | NCI-H322M lung 90.6% | HOP-62 NSCLC 119% | NCI-H460 lung 104% | NCI-H522 lung 84.1% | 786-0 renal 96.8% | COLO 205 colon 123%

O=C1Cc2cc(O)ccc2O1
inactive: NCI-H23 lung 111% | NCI-H322M lung 94.5% | HOP-62 NSCLC 101% | NCI-H460 lung 111% | NCI-H522 lung 88.4% | A549/ATCC NSCLC 98.7% | 786-0 renal 103% | COLO 205 colon 117%

CCOc1ccc(Br)cc1/C=N\N=C\c1cc(Br)ccc1OCC
inactive: NCI-H226 lung 97.6% | NCI-H322M lung 111% | HOP-62 NSCLC 108% | NCI-H460 lung 103% | HOP-92 NSCLC 92.2% | NCI-H522 lung 104% | A549/ATCC NSCLC 104% | 786-0 renal 105% | COLO 205 colon 119%

c1ccc(Sc2ccccc2)cc1
inactive: NCI-H23 lung 105% | NCI-H322M lung 118% | HOP-62 NSCLC 104% | NCI-H460 lung 106% | NCI-H522 lung 139% | A549/ATCC NSCLC 96.6% | 786-0 renal 113% | COLO 205 colon 115%

CCCCC(CC)COC(C)=O (centres undefined)
inactive: NCI-H23 lung 100% | NCI-H322M lung 98% | NCI-H460 lung 106% | NCI-H522 lung 105% | A549/ATCC NSCLC 105% | 786-0 renal 96% | COLO 205 colon 100%
